# In PubChem BioAssay (NCI):
# Compounds without any hit were thinned out: in the full panel of roughly 79,000, 15% have a hit. Unmarked numbers belong to inactive results. Active and inactive are the calls of the source. Rule as the data show it: active = growth inhibition above about 70%; inactive = the rest.
# Experiments:
# [1] = NCI Yeast Anticancer Drug Screen. Data for the rad50 strain (AID 155);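 also: 0% = growth of vehicle-only cultures of the same strain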; conditions: S. cerevisiae rad50 strain growth inhibition, active compounds read high
# In short: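 Inhibition values express reduced yeast growth in compound-treated cultures relative to vehicle-treated controls.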
# [2] = NCI Yeast Anticancer Drug Screen. Data for the mec2-1 strain (AID 157); conditions: S. cerevisiae mec2-1 strain, active compounds read high
# In short: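 Growth inhibition is read against vehicle-treated controls after compound exposure of the mec2-1 yeast strain, which is defective in DNA damage repair or cell cycle control.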
# [3] = NCI Yeast Anticancer Drug Screen. Data for the sgs1 mgt1 strain (AID 161);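 also: 0% = growth of cultures given vehicle only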; conditions: S. cerevisiae sgs1 mgt1 strain, active compounds read high
# In short: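 This yeast growth screen uses a strain with defined DNA-repair lesions; compound-treated growth is compared with vehicle-treated growth.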
# [4] = NCI Yeast Anticancer Drug Screen. Data for the cln2 rad14 strain (AID 165);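 also: 0% = growth equal to vehicle treated cultures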; conditions: S. cerevisiae cln2 rad14 strain, active compounds read high
# In short: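 Growth inhibition, relative to vehicle-treated controls, is the read-out. The test organism is a yeast strain with defined genetic alterations, cln2 rad14.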
# [5] = NCI Yeast Anticancer Drug Screen. Data for the bub3 strain (AID 167); conditions: S. cerevisiae bub3 mutant strain, active compounds read high
# In short: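 Steps: expose the mutant yeast strain to compound; grow alongside vehicle-treated cultures; measure growth; express inhibition against the vehicle cultures.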
# [6] = NCI Yeast Anticancer Drug Screen. Data for the mlh1 rad18 strain (AID 175); conditions: S. cerevisiae mlh1 rad18 strain growth inhibition, active compounds read high
# In short: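 Cells of a genetically altered yeast strain, deficient in DNA damage repair, were treated with compound. Their growth was then compared with that of vehicle-treated cultures to give inhibition.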
# [7] = at 5.0 µM (retest, dose inferred, filed as 0.5)
# [8] = at 50.0 µM (retest, dose inferred, filed as 5.0)
SMILES,"growth inhibition [1, 7]","growth inhibition [1, 8]",growth inhibition ([1]; at 50.0 µM),"growth inhibition [2, 7]","growth inhibition [2, 8]",growth inhibition ([2]; at 50.0 µM),"growth inhibition [3, 7]","growth inhibition [3, 8]",growth inhibition ([3]; at 50.0 µM),"growth inhibition [4, 7]","growth inhibition [4, 8]",growth inhibition ([4]; at 50.0 µM),"growth inhibition [5, 7]","growth inhibition [5, 8]",growth inhibition ([5]; at 50.0 µM),"growth inhibition [6, 7]","growth inhibition [6, 8]",growth inhibition ([6]; at 50.0 µM)
Cc1nc2c(cnn2C)cc1CCc1ccccc1,2%,16%,14.7%,3%,35%,3.9%,5%,53%,19.6%,12%,50%,25.1%,23%,78% (active),76.1% (active),8%,39%,23.6%
CCCCCCCCCC1OCC(C)O1 (stereo not given),3%,30%,53%,3%,30%,44.6%,-2%,38%,73.2% (active),6%,17%,4%,7%,36%,7.7%,4%,62%,61.2%
O=C(N/C(=C\c1cccc([N+](=O)[O-])c1)c1nc2ccccc2s1)c1ccccc1,36%,98% (active),98.5% (active),29%,98% (active),98.6% (active),55%,98% (active),98.9% (active),12%,98% (active),98.1% (active),40%,98% (active),97.8% (active),29%,98% (active),98.2% (active)
CN1C(=O)[C@@H]2N(N(C)C1=O)[C@@]1(Br)C(=O)N(C)C(=O)[C@@]21Br,18%,78% (active),92.5% (active),4%,57%,79% (active),18%,84% (active),87.8% (active),4%,24%,67.8%,1%,53%,94.5% (active),14%,91% (active),97.8% (active)
CSS(=O)(=O)c1ccc(C)cc1,22%,99% (active),99.7% (active),22%,100% (active),99.7% (active),21%,100% (active),99.2% (active),-27%,99% (active),99.4% (active),18%,100% (active),99.5% (active),-10%,99% (active),99.5% (active)
Cc1cc(Nc2ccc(O)c(CN3CCN(Cc4cc(Nc5cc(C)nc(N)n5)ccc4O)CC3)c2)nc(N)n1,8%,95% (active),97.5% (active),6%,96% (active),96.9% (active),5%,96% (active),97.5% (active),12%,94% (active),89.7% (active),9%,95% (active),95.4% (active),7%,97% (active),97.5% (active)
O=C1O/C(=C(\Cc2ccccc2)c2ccccc2)N(c2ccccc2)C1=O,5%,30%,69.2%,-6%,23%,18.6%,0%,28%,22.9%,-5%,-9%,-30.2%,0%,13%,14.9%,-6%,21%,28.8%
CCCCCC(C)NCC(O)Cc1ccc(OCCCC)cc1 (stereo not given),22%,100% (active),99.5% (active),29%,99% (active),99.3% (active),37%,100% (active),99.3% (active),34%,100% (active),98.9% (active),42%,100% (active),99.5% (active),20%,100% (active),99.7% (active)
CCCCCCCCCCCCNC(=O)C[n+]1cccc(C(=O)Nc2ccccc2)c1,99% (active),97% (active),98.8% (active),100% (active),99% (active),98.8% (active),99% (active),98% (active),99.5% (active),99% (active),98% (active),98.6% (active),99% (active),98% (active),98.2% (active),99% (active),98% (active),98.2% (active)
COc1cccc(-c2cc(=O)c3c(C)ccnc3[nH]2)c1,8%,8%,80.5% (active),4%,4%,49.8%,15%,15%,70.8% (active),-4%,-4%,30%,-9%,-9%,68%,14%,14%,61.8%
CC(=O)OCCn1c2nc(=O)[nH]c(=O)c-2nc2cc(C)c(C)cc21,-4%,18%,0.8%,0%,18%,-3.35%,1%,81% (active),35%,-4%,2%,-42.9%,-1%,1%,8%,9%,14%,47.5%
CC(NNC(=S)N1CCCC1)c1cc2ccccc2cn1 (stereo not given),30%,99% (active),89.2% (active),38%,99% (active),90.8% (active),62%,98% (active),90.8% (active),66%,96% (active),90.3% (active),64%,98% (active),88.2% (active),34%,98% (active),92.2% (active)
COc1ccc2ccccc2c1-c1c(O)ccc2ccccc12,0%,80% (active),93.5% (active),-5%,71% (active),95.8% (active),-2%,63%,97.2% (active),-5%,72% (active),93.3% (active),-6%,64%,97.9% (active),-8%,78% (active),96% (active)
CCCC#CCCOC(=O)c1cc([N+](=O)[O-])cc([N+](=O)[O-])c1,3%,97% (active),99.2% (active),5%,99% (active),98.5% (active),12%,99% (active),99.5% (active),-7%,76% (active),98.9% (active),-11%,96% (active),99.4% (active),5%,98% (active),98.5% (active)
CC(=O)Oc1ccc(/C=C2\N=C(c3ccccc3)OC2=O)c(OC(C)=O)c1,4%,75% (active),15.3%,1%,55%,4.25%,-4%,36%,10.8%,2%,37%,25.8%,-2%,79% (active),9.55%,0%,77% (active),1.05%
O=[N+]([O-])c1ccc2c(c1)N([O-])C1(CCCCC1)[N+]2=O,25%,99% (active),89% (active),24%,99% (active),92.9% (active),23%,97% (active),91.2% (active),22%,98% (active),88% (active),10%,98% (active),91.1% (active),37%,99% (active),88.4% (active)
N=C1C=CC(=C(c2ccc(N)cc2)c2ccc(N)cc2)C=C1,-2%,99% (active),98.8% (active),24%,98% (active),98.5% (active),8%,97% (active),97.8% (active),-15%,93% (active),96.8% (active),12%,98% (active),98.3% (active),-4%,97% (active),97.4% (active)
CN(C)c1ccc(/C=C(\NC(=O)c2ccccc2)c2nc3ccccc3s2)cc1,35%,96% (active),97.1% (active),20%,97% (active),97.2% (active),61%,97% (active),98% (active),17%,95% (active),97.3% (active),37%,97% (active),95% (active),27%,96% (active),97% (active)
CCOc1ccc2c(c1)CCC1C2CCC2(C)CC(O)CC12 (stereo not given),11%,98% (active),97.7% (active),3%,67%,97.5% (active),22%,99% (active),54%,-18%,82% (active),98.6% (active),-4%,-3%,98.1% (active),14%,99% (active),98.6% (active)
Nc1ccc2c(c1)S(=O)(=O)c1cc(N)ccc1-2,22%,27%,41.4%,19%,15%,18.8%,20%,19%,-29%,18%,25%,5.8%,22%,27%,-17.8%,26%,25%,-43.8%
